In ChEMBL document CHEMBL3988442, “University of Dundee, Small-Polar-MMV Screening Library” (2021):

How the values were obtained:
[1] = target: T1, Aspartate--tRNA(Asp/Asn) ligase (Mycobacterium tuberculosis (strain ATCC 25618 / H37Rv)) (UniProt P9WFW3); experiment: Assay for Asp RNA synthetase-1 from Mycobacterium tuberculosis; type: functional; design: scale not given: direction of the effect not stated beside the values; conditions: 30 µM; further: in the data most compounds retested in dose-response had high values
T1 sequence (whole entry): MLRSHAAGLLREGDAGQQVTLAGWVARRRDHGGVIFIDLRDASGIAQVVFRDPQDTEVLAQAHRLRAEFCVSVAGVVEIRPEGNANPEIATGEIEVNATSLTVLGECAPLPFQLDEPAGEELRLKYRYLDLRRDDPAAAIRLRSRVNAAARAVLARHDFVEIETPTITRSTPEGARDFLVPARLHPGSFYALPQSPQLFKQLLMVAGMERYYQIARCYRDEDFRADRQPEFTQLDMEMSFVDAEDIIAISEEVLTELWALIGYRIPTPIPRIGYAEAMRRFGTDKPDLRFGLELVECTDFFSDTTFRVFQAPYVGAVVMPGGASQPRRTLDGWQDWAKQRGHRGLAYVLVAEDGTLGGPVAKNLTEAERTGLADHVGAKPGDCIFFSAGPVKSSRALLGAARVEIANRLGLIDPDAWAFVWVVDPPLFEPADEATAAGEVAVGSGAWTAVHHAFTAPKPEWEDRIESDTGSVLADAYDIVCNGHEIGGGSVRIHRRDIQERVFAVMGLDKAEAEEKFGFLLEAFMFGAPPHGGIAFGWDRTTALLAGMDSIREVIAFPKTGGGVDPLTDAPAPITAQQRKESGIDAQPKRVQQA

[2] = target: Shiga toxin 2 (Escherichia coli O157:H7) (UniProt P09385+P09386); experiment: E. coli 0.157:H7 Shiga Toxin SOP - stx2 screening assay; type: functional; design: scale not given: direction of the effect not stated beside the values; conditions: 30 µM

| Structure (SMILES) | Percent Effect [1] [%] | Percent Effect [2] [%] |
| --- | --- | --- |
| Cn1ncc2c(NCCOc3ccc(F)cc3)nc(C3CCCC3)nc21 | 2.47 | -46.7 |
| Cc1cc(C(=O)N2CCc3ncc(CN4CCOCC4)n3CC2)no1 | -4.02 | -7.88 |
| COc1ccc(CN2CCn3cc(CN4CCCCC4)nc3C2)cc1 | 4.3 | -5.01 |
| COCCCN1CCc2cncnc2C1 | 10.5 | -35.2 |
| CCOCC(O)CN1CCN(C(=O)c2ccc(OC)cc2F)CC1 (centres undefined) | -10.1 | -5.15 |
| CC(C)n1cc(CN2CCCN(C(=O)c3cc(Cl)c[nH]3)CC2)cn1 | 5.29 | 3.9 |
| Cc1nc(-c2ccco2)ccc1C(=O)N1CCCC1Cn1cccn1 (centres undefined) | 0.0146 | 15.5 |
| Cc1cc(C)n(C2CN(CC(=O)N(C)Cc3ccc(C)o3)C2)n1 | -0.898 | 0.889 |
| CC(C(=O)Nc1cccc(N2CCCCC2)c1)n1cncn1 (centres undefined) | 2.19 | 2.83 |
| O=C(NC1(c2cccc(F)c2)CCOCC1)c1ccoc1 | 2.05 | -19.4 |
| COCCc1noc(CN2CCCC2Cn2cc(C)cn2)n1 (centres undefined) | -2.48 | -2.29 |
| CCc1nc(C2CCCN2C(=O)CCn2cncn2)no1 (centres undefined) | 3.36 | 5.08 |
| N#Cc1ccc(CNC(=O)NC2CCN(CC(F)F)CC2)cc1 | -4.22 | -8.96 |
| O=C(c1ncccn1)N1C[C@H]2CCC[C@@]2(COCc2ccncc2)C1 | -2.08 | -24.5 |
| COc1ccc(CN2CCCC(Nc3cccc(F)c3)C2)cc1O (centres undefined) | 5.06 | 5.84 |
| COc1cccc(S(=O)(=O)NC(=O)COc2c(C)cccc2C)c1 | -3 | 6.76 |
| O=C(c1ccc(F)cc1)N1C[C@@H]2OCCN(c3ncccn3)[C@@H]2C1 | -0.874 | -4.11 |
